Laboratory results taken from PubChem BioAssay (NCI).
The panel holds about 83,000 compounds, 20% with a hit somewhere; the sample as a whole holds those more often.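 48-hour exposure, single concentration, 96-well plates; percent growth endpoint where 0 means no net growth. Active: below 10.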 Values without a mark were called inactive. Active and inactive are the calls of the source.

Legend:
Assay in all cases: NCI-60 one-dose screen, 48 h (100 = growth as untreated, 0 = no growth, -100 = all killed)
Details in all cases: 10 µM unless noted
RPMI-8226 leukemia = tested on: RPMI-8226 leukemia
OVCAR-8 ovarian = tested on: OVCAR-8 ovarian
OVCAR-5 ovarian = tested on: OVCAR-5 ovarian
OVCAR-4 ovarian = tested on: OVCAR-4 ovarian
SK-OV-3 ovarian = tested on: SK-OV-3 ovarian
IGROV1 ovarian = tested on: IGROV1 ovarian
OVCAR-3 ovarian = tested on: OVCAR-3 ovarian
HS 578T breast = tested on: HS 578T breast
NCI/ADR-RES ovarian = tested on: NCI/ADR-RES ovarian
T-47D breast = tested on: T-47D breast

| SMILES | growth (RPMI-8226 leukemia) | growth (OVCAR-8 ovarian) | growth (OVCAR-5 ovarian) | growth (OVCAR-4 ovarian) | growth (SK-OV-3 ovarian) | growth (IGROV1 ovarian) | growth (OVCAR-3 ovarian) | growth (HS 578T breast) | growth (NCI/ADR-RES ovarian) | growth (T-47D breast) |
| --- | --- | --- | --- | --- | --- | --- | --- | --- | --- | --- |
| O=c1cc(-c2cccnc2)oc2c1ccc1ccccc12 | 80.2% | 87% | 76.2% | 89.3% | 106% | 84.8% | 76.5% | 66.5% | 75.3% | 81.6% |
| COc1ccc(-c2cc(Cc3cccs3)c(=O)n(Cn3ccc4ccccc43)n2)cc1 | 88% | 99.2% | 99.9% | 111% | 106% | 124% | 111% | 112% | 107% | 109% |
| C/C(=N/N=C(N)N)c1ccc(N)cc1 | 190% | 111% | 105% | 100% | 105% | -12.3% (active) | 93.1% | 73.3% | 103% | 94.7% |
| COC(=O)CCC1=C(CC(=O)OC)C(C)=N/C1=C\c1[nH]c(-c2ccc[nH]2)cc1OC | -42.3% (active) | 9.85% (active) | 65% | 27.4% | 64.6% | 42.1% | 17.4% | 52.2% | 17.5% | 40.1% |
| Cc1cc([N+](=O)[O-])c(C)cc1C(=O)O | 115% | 103% | 93.7% | 111% | 99.2% | 110% | 106% | 107% | 103% | 83.5% |
| O=C1c2ccccc2C(=O)c2c1cccc2-n1nnc2ccccc21 | 59.8% | 102% | 105% | 97.5% | 119% | 82.9% | 115% | 94.2% | 107% | 93.5% |
| C=CCOc1ccc2c(c1)CC[C@@H]1[C@@H]2CC[C@@]2(C)[C@H]1CC[C@]2(C)O | 51.8% | 66.4% | 75.3% | 89.4% | 93.9% | 104% | 111% | 93% | 90.5% | 79.9% |
| COc1ccc(Nc2nccc(N3CCN(c4c5ccc(Cl)cc5nc5ccc(OC)cc45)CC3)n2)cc1 | 29.5% | 73.2% | 97.1% | 46.6% | 107% | 75.7% | 67.5% | 80.3% | 75.9% | 48.7% |
| O=C(CSc1nnc(Nc2ccccc2)s1)NCCc1ccc(F)cc1 | 145% | 117% | 92.9% | 102% | 113% | -2.38% (active) | 113% | 119% | 99.3% | 94.8% |
| CC(c1cc(Cl)ccc1O)c1cc(Cl)ccc1O | 20.9% | 46.5% | 70.7% | 39.3% | 27.3% | -7.07% (active) | 28.2% | 10.6% | -1.24% (active) | 89.9% |
| COc1ccc(-c2csc(NC(=O)c3cc(O)c(O)c(O)c3)n2)cc1 | 41.1% | 57.6% | 86.1% | 58.6% | 77.5% | 46.4% | 72.6% | 101% | 62.2% | 44.7% |
| Cc1scc2c1N(C(=O)CN1CCN(C)CC1)c1ccccc1NC2=O | 113% | 102% | 118% | 101% | 105% | 108% | 108% | 112% | 108% | 102% |
| ClC1C2CC(c3ccccc32)C1Cl (stereo not given) | 97.6% | 113% | 102% | 112% | 115% | 118% | 113% | 113% | 106% | 103% |
| COc1cccc(-c2nnc(N)o2)c1 | 109% | 98.7% | 105% | 97.9% | 115% | 102% | 90.4% | 101% | 102% | 97.7% |
| O=C(CN1CCCCC1)Sc1nnc2sc3ccccc3n12 | 108% | 98.8% | 144% | 105% | 89.5% | 121% | 111% | 110% | 100% | 92.2% |
| COc1ccc2c3c(c(OCCCN(C)C)nc2c1)-c1ccc(Cl)cc1C3=O | -17.3% (active) | -38.6% (active) | -43.3% (active) | -8.75% (active) | 55.5% | 30.8% | -46.4% (active) | 68.7% | 7.12% (active) | 72.7% |
| NS(=O)(=O)c1ccc(NC2=C(Cl)C(=O)c3ccccc3C2=O)cc1 | 61.2% | 88.6% | 102% | 94.4% | 90.2% | 75.3% | 98% | 142% | 93.6% | -48.3% (active) |
| CCC(O)C(C)(C)C (stereo not given) | 122% | 103% | 114% | 118% | 110% | 112% | 123% | 95.8% | 97.7% | 112% |
| Clc1nc(Cl)c2ncn(-c3ccccc3)c2n1 | 108% | 51.4% | 102% | 68.9% | 88.4% | -48.8% (active) | 54.9% | 12.4% | 92.6% | 50.6% |
| CCOc1nc(-c2ccccc2)cc2c(O)c(-c3nnco3)[nH]c(=O)c12 | 48.3% | 30.6% | 101% | 51.5% | 59.3% | 36.7% | 27.8% | 68% | 25.5% | 2.73% (active) |
| COc1ccc(Nc2ccnc(NCCCNc3ccnc4cc(Cl)ccc34)n2)cc1 | -60.5% (active) | 5.52% (active) | -19.9% (active) | 11.8% | -5.22% (active) | 21.7% | -84.5% (active) | -52.2% (active) | 35.4% | -51.8% (active) |
| COC1CC2CCC(C)C(O)(O2)C(=O)C(=O)N2CCCCC2C(=O)OC(C(C)CC2CCC(O)C(OC)C2)CC(=O)C(C)C=C(C)C(O)C(OC)C(=O)C(C)CC(C)/C=C/C=C/C=C1C (stereo not given) | 23.5% | 38.2% | 59.2% | 34.5% | 52.9% | 15.5% | 50% | 45.2% | 49.1% | 31.1% |
| C=CC1=C(C(=O)O)N2C(=O)[C@@H](NC(=O)/C(=N\O)c3csc(N)n3)[C@H]2SC1 (stereo in doubt) | 113% | 102% | 95.7% | 108% | 107% | 120% | 108% | 103% | 98% | 114% |
| COc1ccc(CCN2CCCN3C2=Nc2ccccc2S3(=O)=O)cc1 | 29.9% | 36.2% | 43.4% | 54.1% | 48.6% | 50.8% | 6.69% (active) | 39.5% | 15.8% | 44.7% |
| COc1cc2c(cc1OCCCOc1ccc(-c3cc4ccccc4c4ccccc34)cc1)N=C[C@@H]1CCCN1C2=O | 0.228% (active) | -6.49% (active) | -69.5% (active) | -77.1% (active) | -19.3% (active) | -72.3% (active) | -48.4% (active) | -15.3% (active) | -46.1% (active) | -66.4% (active) |
| COc1cc(C2CC(c3ccc(C)cc3)=NN2C(C)=O)ccc1Oc1ccnc2cc(Cl)ccc12 (stereo not given) | 83.8% | 63.1% | 92% | -15.8% (active) | 13.5% | 81.2% | 29.1% | 7.55% (active) | 54.6% | 62.2% |
| CCN1C[C@@H](C)n2c(c(O)c3c(=O)n(Cc4ccc(F)c(Cl)c4)nc(C(=O)NC)c32)C1=O | 19.4% | 22% | 88.6% | 80.2% | 43.5% | 28.7% | 38.1% | 16.7% | 15.3% | 27% |
